Compound activity (PubChem)
In the library only some 6.8% were active in any assay of this set; here they are far more common.
Cy5 interf NS3h: counter-screen for HCV NS3 helicase inhibitors: fluorescence interference; Cy5-dT15 DNA with NS3h; actives lie on both sides; signal over control mean, under 1 quenches; fluorescence interference ratio at 100 µM; actives 6% (n = 16,000);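 active = compound fluorescence over control fluorescence at most 0.8, a quencher, or at least a set upper limit, an enhancer; inactive = ratio between 0.8 and the set upper limit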
HCV NS3h FP: blocks HCV NS3 helicase binding to DNA. actives 1.6% (n = 16,000). AID 687043. NS3h Cy5-dT15 DNA binding, fluorescence polarization. inhibition, % at 100 µM;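 active = inhibition above the average over every tested compound plus 3 SD, cut at about 40% in these data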
Numbers without * were called inactive.

SMILES	Cy5 interf NS3h	HCV NS3h FP
COc1ccc(NC(=O)CN(c2ccc(C(C)C)cc2)S(=O)(=O)c2ccccc2)cc1OC	1	11
CSc1ccc(S(=O)(=O)N(CC(=O)Nc2ccc(C)cc2)c2ccc(C)cc2)cc1	0.68*	22
COc1ccc(CN2CCN(S(C)(=O)=O)CC2)c(OC)c1	0.69*	0
Cc1ccc2nc(-c3ccc(NC(=S)NC(=O)c4ccco4)cc3)sc2c1	1	-2
CCOC(=O)c1ccc(NC(=O)CC)cc1	0.93	7
CCN(CC)C(=O)COc1ccc2oc(C)c(C(=O)OC(C)C)c2c1	0.79*	16
NC(=O)C(=O)NCc1ccc(Cl)cc1	0.65*	3
COc1cccc(CN2CCN(S(C)(=O)=O)CC2)c1	0.77*	4
O=C(Nc1cccc(-c2nc3ccccc3[nH]2)c1)c1ccc2c(c1)OCCO2	0.98	8
CCCC(=O)c1ccc(N2CCN(C(=O)CCC)CC2)c(F)c1	0.75*	14
COc1ccc(OC)c(C2NC(=S)NC(C)=C2C(=O)Nc2cc(Cl)ccc2OC)c1 (stereo unspecified)	1.1	1
Cc1ccc(N2NC(=O)/C(=C/c3cccc(Br)c3)C2=O)cc1	0.79*	23
CC1=C(C(=O)OC(C)C)C(c2ccccc2F)NC(=S)N1 (stereo unspecified)	1	7
Cc1cc(/C=N\n2cnnc2)c(C)n1-c1ccc(I)cc1	1	-2
CN(C)c1ccc(NC(=O)c2ccc(Cl)c([N+](=O)[O-])c2)cc1	0.32*	44*
CCOC(=O)c1ccccc1NC(=O)CN1C(=O)c2ccccc2C1=O	1	9
O=C1NC(=O)C(=Cc2ccccc2OCc2ccccc2F)C(=O)N1	0.94	18
N#CC(C#N)=Cc1cn(-c2ccccc2)nc1-c1cccs1	1	8
Cc1ccc(N2C(=O)NC(=O)/C(=C\c3ccc(-c4ccc([N+](=O)[O-])cc4Cl)o3)C2=O)cc1	0.88	6
COCCNC(=O)c1cc2nc(-c3ccccc3)cc(-c3ccccc3)n2n1	0.94	18
O=C(c1cc(N2CCOCC2)c(F)cc1[N+](=O)[O-])N1CCOCC1	0.68*	15
COc1ccc(C2CC(O)C(C)C(c3ccc(OC)cc3)N2)cc1 (stereo unspecified)	0.73*	16
CCNC(=O)C(=O)Nc1ccccc1OC	0.97	-14
Cc1cccc(NC(=O)C(=O)NCc2ccccc2Cl)c1C	0.78*	19
CSc1ccc(S(=O)(=O)N(CC(=O)Nc2cccc(C(C)=O)c2)c2ccc(C)cc2)cc1	0.92	11
SMILES	Cy5 interf NS3h	HCV NS3h FP
CCc1ccc(S(=O)(=O)Nc2cc(-c3c(O)ccc4ccccc34)c(O)c3ccccc23)cc1	0.78*	9
CCOc1cc(C=C2C(=O)NC(=S)NC2=O)ccc1OCCOc1ccccc1OC	0.94	15
Cc1ccc2[nH]c(O)c(N=Nc3ccc([N+](=O)[O-])cc3[N+](=O)[O-])c2c1Br	0.74*	17
CCC(C(=O)NC(c1ccccc1)c1ccccc1)c1ccccc1 (stereo unspecified)	1.1	4
COc1ccc(S(=O)(=O)N(CC(=O)Nc2ccc(C(C)=O)cc2)c2ccc(C)cc2)cc1OC	0.91	10
CN1C(=O)C(=Cc2ccc(-c3ccccc3C(=O)O)o2)C(=O)N(C)C1=O	1.1	39
Cc1ccc(OCC(=O)Nc2ccc3oc(-c4cccnc4)nc3c2)cc1C	1	-25
COc1ccc(N(CC(O)CN(Cc2ccccc2)Cc2ccccc2)S(=O)(=O)c2ccc(C)cc2)cc1 (stereo unspecified)	0.96	10
COc1ccc(-c2nn(-c3ccccc3)cc2/C=C/C(=O)O)cc1	1	10
CC(=O)CC(=O)Nc1ccc(Cl)c(C(F)(F)F)c1	0.68*	4
O=C(/C=C\c1ccccc1)Nc1ccc2c3c(cccc13)CC2	0.73*	23
O=C(NCC1CCCO1)C(=O)Nc1ccccc1F (stereo unspecified)	0.99	2
O=C(COc1ccc(Cl)cc1)Nc1nc(-c2ccc(Cl)cc2)cs1	0.93	13
COc1cc(-c2cc(C(F)(F)F)n3ncc(C(=O)NCc4cccnc4)c3n2)cc(OC)c1OC	1.1	-1
CCOc1ccc(C(=O)Nc2ccc(NC(=O)CC)cc2)cc1Cl	0.73*	16
CC(/C=N\NC(=O)/C(=C\c1ccc2c(c1)OCO2)NC(=O)c1ccccc1)=C\c1ccccc1	1.1	9
COc1ccc(NC(=O)/C(C#N)=C\c2ccc(-c3ccc([N+](=O)[O-])cc3)o2)cc1	0.95	10
CCOC(=O)c1c(N2CCOCC2)nc2ccc([N+](=O)[O-])cc2c1-c1ccccc1	0.99	2
O=C(/C=C/c1cc(Br)cs1)Nc1ccc(Cl)cc1Cl	0.9	14
O=C(NC(=S)Nc1ccc2oc(-c3cc(I)ccc3Cl)nc2c1)c1ccco1	1.1	-19
Cc1ccc(/C=C2/C=C(c3ccccc3)OC2=O)cc1	0.95	5
Cn1cc(/C=C/C(=O)c2ccc(Cl)cc2)c2ccccc21	0.99	17
O=C(N1CCSCC1)C(F)(F)C(F)(F)C(F)(F)C(F)(F)F	0.8*	12
O=C(Nc1ccccc1C(=O)Nc1ccccc1I)c1ccccc1	1	9
O=C(COc1ccccc1)Nc1ccc([N+](=O)[O-])cc1	1.1	5
SMILES	Cy5 interf NS3h	HCV NS3h FP
COc1ccc(C(=O)NCCC(C)C)cc1[N+](=O)[O-]	1	0
O=C1c2ccccc2NC(c2ccccc2F)N1Cc1ccco1 (stereo unspecified)	1	10
CC1=NN(C(=O)c2ccc(Cl)cc2)C(O)(c2cccnc2)C1 (stereo unspecified)	0.96	-4
COCCNC(=S)Nc1ccc(OC)cc1	0.77*	8
Cc1ccsc1C1Nc2ccc3ccccc3c2C2=C1C(=O)CC(C)(C)C2 (stereo unspecified)	0.97	12
COc1cc(/C=C2\NC(=S)NC2=O)ccc1OC(=O)C12CC3CC(CC(C3)C1)C2	0.68*	7
Cc1ccc(C)c(COc2ccc3c4c(c(=O)oc3c2)CCC4)c1	1.1	7
CC(=O)OCC12COC(C)C(C1)C(C)=CC2C (stereo unspecified)	0.98	1
COC(=O)C1CC(=O)N(c2ccccc2)C1 (stereo unspecified)	1.1	14
COc1cc(C2NC(=S)NC(C)=C2C(=O)Nc2ccc(Cl)cc2)ccc1O (stereo unspecified)	0.89	-2
O=C(CSCc1ccc(F)cc1)Nc1ccccc1	0.93	7
COc1ccc(NC(=O)c2ccc(CSc3ccc(Br)cc3)cc2)cc1	1.1	4
COc1ccc(-c2cc(C(F)(F)F)n3nc(C(=O)NCCCn4ccnc4)c(Cl)c3n2)cc1	0.68*	2
O=C(NCCO)c1ccc(I)cc1	1.2	3
O=C(NCC1CCCO1)C(=O)Nc1ccc(F)cc1 (stereo unspecified)	1	2
O=C1/C(=C/c2ccc(-c3ccc([N+](=O)[O-])cc3)o2)SC(=S)N1Cc1ccccc1	0.96	-6
COc1ccc(/C(C)=N\N=C(\C)c2ccc(OC)cc2OC)c(OC)c1	0.67*	16
O=C(Nc1c(C(=O)N2CCN(Cc3ccccc3)CC2)cnn1-c1ccccc1)c1cccc(F)c1	1.3*	7
CCNc1cc(C)c(C)cc1-n1cnc(-c2ccc([N+](=O)[O-])cc2)c1	0.99	9
Cc1cccc(OCC(O)Cn2cnc3cc(C)c(C)cc32)c1 (stereo unspecified)	0.94	12
O=C(NCCCO)C(=O)Nc1ccccc1	1.1	2
COc1ccc(CN2C(=O)NC(=O)/C(=C\C=C\c3ccco3)C2=O)cc1	0.9	19
COc1cccc(/C=C2/C(=O)ON=C2c2ccccc2)c1OC	0.83	3
CCOC(=O)c1c(NC(=O)c2cc3n(n2)C(C(F)(F)F)CC(c2ccco2)N3)sc(C)c1C (stereo unspecified)	0.75*	6
COCCOC(=O)c1c(C)oc2ccc(OC(=O)N3CCOCC3)cc12	0.94	22
